# Results filed as inconclusive are left out. Where a call stands in place of a potency, no number is given. The source made the active and inactive calls. The call rests on the fitted dose curve; in most records, active means well fitted inhibition curve with a large enough effect; inconclusive means small, poorly fitted or top-dose-only effect; inactive means no such curve, though single readings can be large or run the other way.
# Experiment: qHTS assay for measurement of the activity of small molecule inhibitors on Zika virus induced Caspase-3 activity in human iPSC derived neural progenitor cells (hNPCs) (AID 1224857); further: nearly all actives have a fitted effect of over 65% in size
# Settings: hNPCs ZIKV-induced caspase-3/7, Caspase-Glo luminescence, 6 h; series mostly up to 45.7 µM
# How it was run: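 After overnight (16–20 h) culture at 350 cells/well, hNPCs get compound, then ZIKV 2 FFU/cell one hour later. Six hours on, Caspase-Glo 3/7 is added and luminescence measured.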
row,SMILES,Potency
1,Nc1ccc(-c2nc3ccc(-c4nc5ccc(N)cc5[nH]4)cc3[nH]2)cc1,inactive
2,CCCCCCN(CCCCCC)C(=O)Cc1c(-c2ccc(F)cc2)[nH]c2ccccc12,inactive
3,CC[C@@H]1Cc2cc(O)ccc2C2=C1c1ccc(O)cc1C[C@H]2CC,inactive
4,N=C(N)c1ccccc1,inactive
5,CCCC(=O)NCCc1c2n(c3ccc(OC)cc13)CCCc1ccccc1-2,inactive
6,CCCCOc1cc(CC2CNC(=O)N2)ccc1OC (stereo unspecified),inactive
7,NCC(O)c1ccc(O)c(O)c1 (stereo unspecified),inactive
8,COc1cc(C(O)C(=O)O)ccc1O (stereo unspecified),inactive
9,c1ccc(C(NCc2cccnc2)(c2ccccc2)c2ccccc2)cc1,inactive
10,CC(C)(C)NCC(O)COc1cccc2[nH]c(=O)[nH]c12 (stereo unspecified),inactive
11,COc1ccc(-c2cc3ncc(C)n3c(Nc3ncccc3C(N)=O)n2)cc1OC,inactive
12,CC(N)=NCCCC[C@@H](N)C(=O)O,inactive
13,CCN(CC)CCOC(=O)c1cc(Cl)c(N)cc1OC,inactive
14,NC1CONC1=O (stereo unspecified),inactive
15,NC(N)=N[C@@H](CCC(=O)O)C(=O)O,inactive
16,CC1CCN=C(N)S1 (stereo unspecified),inactive
17,NCCNS(=O)(=O)c1cccc2c(Cl)cccc12,inactive
18,O=c1cc(O)cc(/C=C/c2ccc(O)c(O)c2)o1,inactive
19,NC(N)=NC(N)=Nc1ccccc1,inactive

row,SMILES,Potency
1,CN1Cc2sccc2C(c2ccc(O)c(O)c2)C1 (stereo unspecified),inactive
2,C#CC(N)CCC(=O)O (stereo unspecified),inactive
3,CCCc1c(OCCCOc2ccc(OCC(=O)O)cc2)ccc(C(C)=O)c1O,inactive
4,O=c1oc(Cl)c(Cl)c2ccccc12,inactive
5,COC(=O)C1=C(C)NC(C)=C([N+](=O)[O-])C1c1ccccc1C(F)(F)F (stereo unspecified),inactive
6,O=C(O)CCC(=O)N1CCCC1C(=O)O (stereo unspecified),inactive
7,CC(=O)O[C@H]1CC2(C)[C@@H](C[C@@H](O)[C@H]3[C@@]4(C)CC[C@@H](O)[C@@H](C)[C@@H]4CC[C@@]32C)C1=C(CCC=C(C)C)C(=O)O (stereo partly specified),inactive
8,Nc1ncnc2c1nc(Br)n2C1OC2COP(=O)(O)O[C@@H]2C1O (stereo partly specified),inactive
9,COc1ccc(-c2ccc(N)[n+](CCCC(=O)O)n2)cc1,inactive
10,N=C(N)c1ccc(N)cc1,inactive
11,CC(N)(Cc1ccc(O)c(O)c1)C(=O)O (stereo unspecified),inactive
12,Nc1ncnc2c1ncn2C1CCCC1,inactive
13,[Li+],inactive
14,COc1cccc(OC)c1OCCNCC1CSc2ccccc2O1 (stereo unspecified),inactive
15,C[C@@H](NCCc1ccc(O)cc1)[C@@H](O)c1ccc(O)cc1,inactive
16,CC(/C=C/c1cccc(Oc2ccc(F)cc2)c1)N(O)C(N)=O (stereo unspecified),inactive
17,O=C1NC(=O)c2cc(Nc3ccccc3)c(Nc3ccccc3)cc21,inactive
18,Cc1cccc(C2CN(C)CCc3c2cc(O)c(O)c3Cl)c1 (stereo unspecified),inactive
19,CCC(=O)N1CCN(C(=O)c2ccccc2)CC1,inactive

# Experiment: qHTS assay for measurement of the activity of small molecule inhibitors on Zika virus induced Caspase-3 activity in human astrocytoma cells (AID 1224859)
# Settings: SNB-19 ZIKV-induced caspase-3/7, luminescence, 6 h; series mostly up to 45.7 µM
# How it was run: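 Inhibition of Zika-induced caspase-3/7 activity: SNB-19 cells, 1 h compound pretreatment, ZIKV 2 FFU/cell for 6 h at 37 C, Caspase-Glo luminescence read-out.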
row,SMILES,Potency
1,Nc1ccc(-c2nc3ccc(-c4nc5ccc(N)cc5[nH]4)cc3[nH]2)cc1,inactive
2,CCCCCCN(CCCCCC)C(=O)Cc1c(-c2ccc(F)cc2)[nH]c2ccccc12,inactive
3,CC[C@@H]1Cc2cc(O)ccc2C2=C1c1ccc(O)cc1C[C@H]2CC,inactive
4,N=C(N)c1ccccc1,inactive
5,CCCC(=O)NCCc1c2n(c3ccc(OC)cc13)CCCc1ccccc1-2,inactive
6,CCCCOc1cc(CC2CNC(=O)N2)ccc1OC (stereo unspecified),inactive
7,NCC(O)c1ccc(O)c(O)c1 (stereo unspecified),inactive
8,COc1cc(C(O)C(=O)O)ccc1O (stereo unspecified),inactive
9,c1ccc(C(NCc2cccnc2)(c2ccccc2)c2ccccc2)cc1,inactive
10,CC(C)(C)NCC(O)COc1cccc2[nH]c(=O)[nH]c12 (stereo unspecified),inactive
11,COc1ccc(-c2cc3ncc(C)n3c(Nc3ncccc3C(N)=O)n2)cc1OC,inactive
12,CC(N)=NCCCC[C@@H](N)C(=O)O,inactive
13,CCN(CC)CCOC(=O)c1cc(Cl)c(N)cc1OC,inactive
14,NC1CONC1=O (stereo unspecified),inactive
15,NC(N)=N[C@@H](CCC(=O)O)C(=O)O,inactive
16,CC1CCN=C(N)S1 (stereo unspecified),inactive
17,NCCNS(=O)(=O)c1cccc2c(Cl)cccc12,inactive
18,O=c1cc(O)cc(/C=C/c2ccc(O)c(O)c2)o1,inactive
19,NC(N)=NC(N)=Nc1ccccc1,inactive

row,SMILES,Potency
1,CN1Cc2sccc2C(c2ccc(O)c(O)c2)C1 (stereo unspecified),inactive
2,C#CC(N)CCC(=O)O (stereo unspecified),inactive
3,CCCc1c(OCCCOc2ccc(OCC(=O)O)cc2)ccc(C(C)=O)c1O,inactive
4,O=c1oc(Cl)c(Cl)c2ccccc12,inactive
5,COC(=O)C1=C(C)NC(C)=C([N+](=O)[O-])C1c1ccccc1C(F)(F)F (stereo unspecified),inactive
6,O=C(O)CCC(=O)N1CCCC1C(=O)O (stereo unspecified),inactive
7,CC(=O)O[C@H]1CC2(C)[C@@H](C[C@@H](O)[C@H]3[C@@]4(C)CC[C@@H](O)[C@@H](C)[C@@H]4CC[C@@]32C)C1=C(CCC=C(C)C)C(=O)O (stereo partly specified),inactive
8,Nc1ncnc2c1nc(Br)n2C1OC2COP(=O)(O)O[C@@H]2C1O (stereo partly specified),inactive
9,COc1ccc(-c2ccc(N)[n+](CCCC(=O)O)n2)cc1,inactive
10,N=C(N)c1ccc(N)cc1,inactive
11,CC(N)(Cc1ccc(O)c(O)c1)C(=O)O (stereo unspecified),inactive
12,Nc1ncnc2c1ncn2C1CCCC1,inactive
13,[Li+],inactive
14,COc1cccc(OC)c1OCCNCC1CSc2ccccc2O1 (stereo unspecified),inactive
15,C[C@@H](NCCc1ccc(O)cc1)[C@@H](O)c1ccc(O)cc1,inactive
16,CC(/C=C/c1cccc(Oc2ccc(F)cc2)c1)N(O)C(N)=O (stereo unspecified),inactive
17,O=C1NC(=O)c2cc(Nc3ccccc3)c(Nc3ccccc3)cc21,inactive
18,Cc1cccc(C2CN(C)CCc3c2cc(O)c(O)c3Cl)c1 (stereo unspecified),inactive
19,CCC(=O)N1CCN(C(=O)c2ccccc2)CC1,inactive

# Source: PubChem BioAssay (NCATS)
